# Screens from PubChem BioAssay.
# SARS PLP yeast: qHTS of Yeast-based Assay for SARS-CoV PLP | S. cerevisiae expressing SARS-CoV PLpro, growth rescue | Potency, µM (titrated, usually from 32.9 µM), without a hit: at the highest dose activity, positive = growth rescue, usual class: activators | actives 0.19% (n = 330,000); calls by dose curve; also: 0% is about no effect; nearly all actives have a fitted effect of over 55% in size
# TbPYK inhibitor: qHTS of Trypanosoma Brucei Inhibitors | pyruvate kinase (Trypanosoma brucei), Q57TT1 | TbPYK enzyme, Kinase-Glo Plus ATP luminescence, 45 min | Potency, µM (top dose mostly 76.8 µM), without a hit: top-dose activity, negative = inhibition, hits mostly inhibitors | actives 0.12% (n = 410,000); also: % is scaled to controls: 0 for no effect and ±100 for the full control effect; nearly all actives have a fitted effect of over 50% in size
#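 Luminescence from Kinase-Glo Plus, added after a 45-minute room-temperature reaction, served as the end-point read-out. The enzyme and substrate were preincubated with compound before ADP (130 uM final) initiated turnover. Concentration-effect curves came from normalized qHTS data.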
# LmPK inh: qHTS Assay for Inhibitors of Leishmania Mexicana Pyruvate Kinase (LmPK). Q27686. AID 1721, 2009. purified LmPK, Kinase-Glo ATP luminescence, 1 h. Potency, µM (doses to about 57.5 µM), inactives show top-dose activity change, negative = inhibition, most hits filed as inhibitors. actives 0.37% (n = 290,000); also: % is scaled to controls: 0 for no effect and ±100 for the full control effect
# Target sequence (Q27686 whole entry, looked up): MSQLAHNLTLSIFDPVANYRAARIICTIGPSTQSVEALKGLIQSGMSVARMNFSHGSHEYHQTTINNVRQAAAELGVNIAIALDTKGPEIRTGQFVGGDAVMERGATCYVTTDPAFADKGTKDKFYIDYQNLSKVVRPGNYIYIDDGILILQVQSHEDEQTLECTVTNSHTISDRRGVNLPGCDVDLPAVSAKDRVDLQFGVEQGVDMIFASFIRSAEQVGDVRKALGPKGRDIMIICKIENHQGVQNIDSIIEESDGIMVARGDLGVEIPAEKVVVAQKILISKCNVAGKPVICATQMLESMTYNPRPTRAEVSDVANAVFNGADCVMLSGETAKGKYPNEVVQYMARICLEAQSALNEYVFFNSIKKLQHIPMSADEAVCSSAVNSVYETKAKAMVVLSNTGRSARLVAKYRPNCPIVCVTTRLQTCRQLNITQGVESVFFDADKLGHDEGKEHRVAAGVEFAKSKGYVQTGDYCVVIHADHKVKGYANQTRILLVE
#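 Purified LmPK (0.1 nM) converted ADP (0.1 mM) to ATP with PEP (0.5 mM) in imidazole buffer pH 7.2 with KCl and MgCl2, 1 h at room temperature. ATP was read by Kinase-Glo luminescence; data normalized to uninhibited and no-enzyme controls.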
# Sm TGR block: qHTS Assay for the Inhibitors of Schistosoma Mansoni Peroxiredoxins | Schistosoma mansoni thioredoxin glutathione reductase (TGR), Q962Y6 | purified TGR, DTNB reduction, TNB absorbance 405 nm | Potency, µM (doses to about 114 µM), for the others: top-dose activity change, negative = inhibition, most hits filed as inhibitors | actives 3% (n = 360,000); also: % is scaled to controls: 0 for no effect and ±100 for the full control effect; nearly all actives have a fitted effect of over 60% in size
#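 TGR 20 nM + NADPH 100 uM (dispensed conc.), cpd preinc 15 min RT; start with NADPH (500 uM addition) then DTNB (15 mM addition). Kinetic TNB absorbance, 405 nm filter. Four-parameter Hill fit across titration.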
# NS1 inh: qHTS Assay for Inhibitors of Influenza NS1 Protein Function. Potency, µM (titrated, usually from 46.1 µM), for inactives: at the highest dose activity, positive = more growth. actives 0.4% (n = 270,000). AID 2326, 2010; calls by dose curve; also: actives are rising curves; nearly all actives have a fitted effect of over 50% in size
#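 A cell-based growth assay was used: compounds that relieve NS1-induced slow growth of budding yeast raise OD600. Assay medium was yeast nitrogen base with ammonium sulphate and -URA supplement, pH 6.0, with 2% galactose.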
# RE007 growth inh: qHTS Assay for Inhibitors of the HIV-1 protein Vpr; actives 0.21% (n = 360,000); S. pombe RE007 Vpr strain, BacTiter-Glo ATP luminescence, 24 h; AID 651644, 2012; Potency, µM (doses to about 92.2 µM), for inactives: at the highest dose activity change, negative = less growth, most hits filed as inhibitors; active = well fitted falling curve with a large enough effect; inconclusive = small, poorly fitted or top-dose-only effect; inactive = no such curve, though single readings can be large or run the other way; also: % is scaled to controls: 0 for no effect and ±100 for the full control effect; nearly all actives have a fitted effect of over 50% in size
#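 Fission yeast strain RE007, carrying one chromosomally integrated HIV-1 vpr copy, was seeded at OD 0.01 in PMG+AL medium with 23 nL pinned compound. After 24 h at 30 °C and 99% humidity, viability was read by BacTiter-Glo luminescence.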
# The depositor's hits bear a star; ? = inconclusive; . = not tested or not shown; [ ] = dose if it differs, or a comment. Compounds with a hit are over-represented: about 3.3% of the library has one in this group of screens. Unless noted, calls follow the shape of the dose curve; as a rule, active = well fitted curve in the direction sought with a large enough effect; inconclusive = small, poorly fitted or top-dose-only effect, or another doubt; inactive = no such curve, though single readings can be large; an effect the other way counts as inactive or inconclusive. Potency is read from the fitted curve at half-maximal effect.
SMILES,SARS PLP yeast,TbPYK inhibitor,LmPK inh,Sm TGR block,NS1 inh,RE007 growth inh
O=C(NCc1ccco1)/C(=C\c1ccco1)NC(=O)c1cccs1,1.2%,1.3%,13.4%,28.2µM*,3.9%,1.0%
O=C(c1cnccn1)N1CCC2(CC1)CCN(c1cccc(-c3ccccc3)c1)CC2,.,2.1%,.,.,.,.
Cc1oc(=O)c(NC(=O)c2cccc(Cl)c2)cc1C(=O)c1ccccc1,-29.2%,?,-1.8%,4.47µM*,-170.4%,14.1µM*
COC(C[C@H](O)CC(=O)[C@H](C)OCc1ccccc1)OC,-0.1%,-4.3%,1.3%,44.7µM*,3.0%,0.7%
CCc1ccc(C2=CC(c3cccc(Br)c3)n3nnnc3N2)cc1 (stereo unspecified),.,4.9%,.,25.1µM*,.,.
O=Cc1cn(-c2ccccc2)nc1-c1ccccc1,-4.9%,-13.6%,-10.7%,1.1%,-32.1%,0.0%
Cc1nc(Nc2nc3ccccc3o2)nc2c1CCC2,2.2%,0.0%,15.8µM*,-6.1%,-14.6%,-4.3%
O=C(O)[C@@H]1[C@@H]2C[C@@H]3[C@@H](OC(=O)[C@@H]31)[C@H]2Br,.,.,.,.,0.0%,.
Cc1ccc(-c2nn(-c3ccccc3)cc2CO)o1,3.1%,-1.9%,-5.0%,44.7µM*,-13.2%,?
CCCCCCCCCc1nc2sc3c(c2c(=O)n1NC(=O)c1ccc([N+](=O)[O-])cc1)CC(C)(C)OC3,-30.0%,-18.4%,1.5%,4.4%,19.2%,-6.9%
Cc1cc(C(=O)N/N=C/c2ccc(O)c(O)c2O)c(C)n1-c1ccccc1,13.6%,10.1%,-3.2%,39.8µM*,.,13.5%
CCOc1ccccc1C1C(C#N)=C(N)Oc2cc(C)n(C)c(=O)c21 (stereo unspecified),4.8%,-9.1%,0.2%,39.8µM*,7.5%,-4.3%
O=C(NC(=S)Nc1ccc(S(=O)(=O)Nc2nccs2)cc1)c1ccccc1,-2.2%,-5.1%,4.2%,35.5µM*,5.1%,3.7%
CCN(CC)C(=O)CC(c1ccccc1)c1ccco1 (stereo unspecified),14.8%,-1.9%,-1.0%,?,1.2%,11.0%
Oc1ccc(NCc2ccccc2OCc2ccccc2)cc1,-51.6%,?,-1.3%,14.1µM*,-7.7%,-15.0%
O=C(CSc1n[nH]c(=O)[nH]c1=O)c1ccccc1[N+](=O)[O-],1.4%,-6.4%,1.3%,44.7µM*,1.2%,-5.0%
Cc1ccc(-n2c3c(c(=O)[nH]c2=O)C(NS(=O)(=O)c2ccc(C)cc2)(C(F)(F)F)C(=O)N3)cc1 (stereo unspecified),-2.6%,-11.5%,0.0%,9.3%,-4.0%,0.3%
Cc1c(O)c(CN2CCCC2)cc2c1oc(=O)c1ccccc12,0.5%,2.8%,1.5%,50.1µM*,-20.4%,-16.1%
CCSc1ncc(Cl)c(C(=O)Nc2ccc(S(=O)(=O)N3CCCCC3)cc2)n1,.,-0.9%,.,16.1%,.,.
Cc1cc(O)c(CN(C)C)c2c1C(=O)/C(=C/c1ccco1)O2,0.3%,-17.3%,-1.0%,3.98µM*,8.3%,1.1%
O=C(Nc1ccc(N2CCOCC2)cc1)c1ccc2nc(-c3ccco3)c(-c3ccco3)nc2c1,-4.0%,-6.2%,-5.5%,?,-3.8%,-5.6%
CCOC(=O)N1CCC(NC(=O)c2ccc3c(c2)N(Cc2cc(C)ccc2C)C(=O)c2ccccc2S3(=O)=O)CC1,.,3.4%,.,4.6%,.,.
Cc1cccc(NC(=O)CSc2nc3ccccc3nc2N2CCOCC2)c1C,.,-2.4%,.,2.2%,.,.
Cn1c(C(=O)NCCc2ccccc2)cc2sc(Cl)cc21,.,3.7%,.,-4.5%,.,.
Nc1nc(O)c(N=Nc2ccc(S(N)(=O)=O)cc2)c(=O)[nH]1,1.3%,4.7%,-0.5%,6.3%,1.2%,7.8%
CC1(C(=O)NCc2ccccc2)CSCC(=O)N1Cc1cccc(C(F)(F)F)c1 (stereo unspecified),.,.,.,.,.,0.0%
